Results published in PMC5540273 (PLoS ONE, 2017).

Experiments:
Settings in all cases: concentration: 1 μM, replicates: in singlicate; n = 1
CSNK1A1 = test system: CSNK1A1
CSNK1D = test system: CSNK1D
CSNK1E = test system: CSNK1E
CSNK1G1 = test system: CSNK1G1
CSNK1G2 = test system: CSNK1G2
CSNK1G3 = test system: CSNK1G3
CSNK2A1 = test system: CSNK2A1
CSNK2A2 = test system: CSNK2A2
CTK = test system: T1, CTK
T1 construct: gene MATK

DAPK1 = test system: DAPK1
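Further: KINOMEscan kinase panel screen.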

| SMILES | %Inh (CSNK1A1) [%] | %Inh (CSNK1D) [%] | %Inh (CSNK1E) [%] | %Inh (CSNK1G1) [%] | %Inh (CSNK1G2) [%] | %Inh (CSNK1G3) [%] | %Inh (CSNK2A1) [%] | %Inh (CSNK2A2) [%] | %Inh (CTK) [%] | %Inh (DAPK1) [%] |
| --- | --- | --- | --- | --- | --- | --- | --- | --- | --- | --- |
| COc1ccccc1CNC(=O)c1cc(C(=O)c2ccccc2C)c[nH]1 [GSK364507] | 0 | 28 | 20 | 15 | 0 | 9 | 0 | 100 | 0 | 0 |
| Cc1cccc(-c2nc(Nc3cccc(C(N)=O)c3)c3ccccc3n2)n1 [GW876019] | 37 | 8 | 15 | 0 | 0 | 18 | 30 | 19 | 13 | 15 |
| Cc1cc(N2Cc3ccccc3C2)nc(Nc2ccc(S(=O)(=O)N3CCOCC3)cc2)n1.Cl [GSK1669917] | 0 | 0 | 4 | 0 | 0 | 19 | 2 | 7 | 0 | 0 |
| Fc1cc(Cl)ccc1Nc1ccnc2cc(I)ccc12 [GW551191] | 0 | 5 | 35 | 4 | 0 | 20 | 0 | 0 | 0 | 19 |
| Clc1cc(Cl)cc(Nc2ccnc(Nc3cc(Cl)cc(Cl)c3)n2)c1 [GSK175726] | 0 | 17 | 57 | 22 | 0 | 9 | 4 | 89 | 0 | 11 |
| Cc1nnc(-c2ccc3occ(-c4ccc(S(C)=O)cc4)c3c2)[nH]1 (centres unmarked) | 0 | 0 | 0 | 8 | 4 | 0 | 63 | 72 | 21 | 10 |
| COc1ccc2nc(-c3cccc(C)n3)nc(Nc3ccncc3)c2c1 [GSK204919] | 31 | 49 | 64 | 0 | 0 | 7 | 4 | 0 | 0 | 0 |
| COc1cc2ncnc(Nc3ccc4nc(-c5ccccc5)[nH]c4c3)c2cc1OC.Cl [GW282450] | 0 | 6 | 24 | 15 | 0 | 17 | 5 | 98.4 | 0 | 1 |
| Cc1ccc(NC(=O)Nc2cccc(Cl)c2)cc1-c1ccc(C(=O)Nc2ccncc2)cc1 [GSK1398468] | 0 | 57 | 19 | 2 | 0 | 25 | 0 | 0 | 0 | 3 |
| CCn1c(-c2ccccn2)nc2cnccc21 [SB-736398] | 0 | 0 | 4 | 0 | 0 | 0 | 0 | 0 | 0 | 0 |
| Cc1cccc(-c2nc(Nc3ccc4[nH]ncc4c3)c3ccccc3n2)n1 [GW857175] | 0 | 28 | 28 | 15 | 0 | 18 | 94 |  | 18 | 10 |
| COc1ccc(Nc2nccc(-c3cccc(NC(=O)c4cc5cc(F)ccc5[nH]4)c3)n2)cc1 [GSK1229782] | 0 | 37 | 33 | 13 | 17 | 32 | 8 | 27 | 0 | 0 |
| O=S(=O)(c1ccc(-c2ccnc3[nH]ccc23)cc1)N1CCCC1 [GSK846226] | 0 | 7 | 41 | 5 | 0 | 37 | 4 | 6 | 0 | 58 |
| O=C1NC(=O)C(N2CCc3ccccc32)=C1c1ccccc1Cl [SB-373598] | 33 | 18 | 18 | 13 | 9 | 14 | 2 | 15 | 0 | 22 |
| CC(C)(C)c1ccc(C(=O)Nc2cn3cc(Cl)ccc3n2)cc1 | 19 | 67 | 59 | 0 | 16 | 0 | 0 | 0 | 0 | 20 |
| COc1cc2ncn(-c3cc(OCC4CCCO4)c(C(N)=O)s3)c2cc1OC (centres unmarked) [GSK204607] | 0 | 8 | 17 | 1 | 0 | 26 | 8 | 9 | 0 | 29 |
| CC(C)(C)c1ccc(C(=O)Nc2cn3cc(-c4cccnc4)ccc3n2)cc1 | 41 | 78 | 92.4 | 10 | 24 | 21 | 22 | 17 | 12 | 40 |
| Cc1ccc(C(=O)Nc2ccc(Nc3ccnc4cc(-c5ccccn5)ccc34)cc2O)cc1.Cl [GW440146] | 0 | 7 | 23 | 0 | 0 | 4 | 0 | 0 | 0 | 0 |

| SMILES | %Inh (CSNK1A1) [%] | %Inh (CSNK1D) [%] | %Inh (CSNK1E) [%] | %Inh (CSNK1G1) [%] | %Inh (CSNK1G2) [%] | %Inh (CSNK1G3) [%] | %Inh (CSNK2A1) [%] | %Inh (CSNK2A2) [%] | %Inh (CTK) [%] | %Inh (DAPK1) [%] |
| --- | --- | --- | --- | --- | --- | --- | --- | --- | --- | --- |
| Cl.NC(=O)c1cccc(Nc2nccc(Nc3ccc(Oc4cccc(Cl)c4)c(Cl)c3)n2)c1 [GW659008] | 1 | 5 | 8 | 0 | 0 | 17 | 15 | 19 | 2 | 0 |
| O=C(Nc1ccccc1)Nc1cccc(Oc2ccc3nccn3n2)c1 | 0 | 0 | 0 | 0 | 0 | 2 | 0 | 0 | 0 | 10 |
| Cc1cc(NCC(c2ccccc2)c2ccccc2)nc(NCc2ccc(C(F)(F)F)cc2)n1 [GW497681] | 0 | 0 | 34 | 0 | 0 | 22 | 0 | 0 | 0 | 2 |
| COc1ccc(C2=C(Nc3cccc(C(=O)O)c3)C(=O)NC2=O)cc1 [SB-390765] | 15 | 14 | 0 | 11 | 0 | 3 | 18 | 10 | 43 | 5 |
| COc1ccc(Nc2nccc(NCCNC(=O)Nc3ccccc3F)n2)cc1 [GSK1379901] | 0 | 7 | 99.4 | 7 | 0 | 25 | 0 | 2 | 0 | 0 |
| O=C(Nc1n[nH]c2nc(-c3nccs3)c(Br)cc12)C1CC1 [SB-742251] | 0 | 21 | 14 | 13 | 0 | 0 | 0 | 36 | 15 | 0 |
| CN1C(=O)C(Nc2ccc(Cl)c(C(=O)O)c2)=C(c2ccc(Cl)cc2)C1=O [SB-404290] | 0 | 0 | 38 | 0 | 0 | 15 | 18 | 7 | 0 | 0 |
| COc1cccc(-c2cc(-c3c[nH]nc3-c3ccccn3)ccn2)c1 [GW680338] | 31 | 25 | 23 | 1 | 3 | 10 | 4 | 11 | 0 | 0 |
| C[C@@H]1CCCCN1c1cc(-c2ccc3c(N)n[nH]c3c2)nc(N)n1 [GSK2258759] | 0 | 39 | 35 | 6 | 0 | 26 | 6 | 76 | 0 | 18 |
| COc1cc(Nc2nccc(N3CCC(NC(=O)Nc4cc(C)ccc4C)C3)n2)cc(OC)c1OC (centres unmarked) [GSK1379762] | 3 | 0 | 13 | 1 | 0 | 22 | 25 | 0 | 8 | 0 |
| Cl.O=C(Nc1cccc(-c2nn3ncccc3c2-c2ccnc(Nc3cccnc3)n2)c1)c1c(F)cccc1F [GSK312879] | 0 | 15 | 24 | 8 | 0 | 15 | 1 | 0 | 25 | 2 |
| Cc1c(Cn2ccn3c(=O)cc(N4CCOCC4)nc23)cccc1C(F)(F)F [GSK2289044] | 33 | 6 | 25 | 19 | 5 | 18 | 0 | 3 | 0 | 13 |
| CC(=O)Nc1nc2cnc(Nc3cc(NC(=O)c4cccc(CCC#N)c4)ccc3C)nc2s1 | 23 | 3 | 0 | 2 | 7 | 0 | 0 | 9 | 0 | 0 |
| Cc1cccc(-c2nc(C)cc(Nc3ccncc3)n2)n1 [GSK257997] | 0 | 43 | 42 | 13 | 0 | 10 | 2 | 22 | 0 | 9 |
| Nc1nc(-c2nccs2)c(-c2ccnc3ccccc23)s1 [GW693542] | 40 | 58 | 41 | 9 | 0 | 24 | 0 | 2 | 0 | 0 |
| CS(=O)(=O)c1ccc(-c2nc3n(c2-c2ccncc2)CCC3)cc1 [SKF-105942] | 0 | 6 | 22 | 4 | 0 | 2 | 0 | 9 | 0 | 0 |
| Cn1ccc2ncnc(Oc3cccc(C(=O)Nc4ccccc4)c3)c21 | 0 | 0 | 1 | 0 | 0 | 2 | 25 | 11 | 17 | 20 |
| COc1cccc(NC(=O)NC2CCN(c3ccnc(Nc4ccc(F)cc4)n3)C2)c1 (centres unmarked) [GSK1379721] | 0 | 0 | 37 | 9 | 0 | 27 | 0 | 10 | 0 | 10 |
